Most compounds without a hit are left out; they make up all but 3.4% or so of the library.
ADAM17 inh – ADAM17 inhibitors, primary screen, biochemical, QFRET; Disintegrin and metalloproteinase domain-containing protein 17 (Homo sapiens), P78536; recombinant ADAM17, EDANS/DABCYL FRET peptide cleavage; inhibition, % at 6.95 µM; 370,000 tested, 0.83% active;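 active = inhibition above the mean of compounds lying between control limits plus 3 SD, set per campaign, cut at about 8.5% in these data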
HGIII-sPLA2 inh – human group III sPLA2 inhibitors, primary screen, biochemical, QFRET, BODIPY PC-A2 liposome substrate; Group 3 secretory phospholipase A2 (Homo sapiens), Q9NZ20; QFRET BODIPY PC-A2 liposome hydrolysis, fluorescence; inhibition, % at 12.2 µM; 370,000 tested, 0.56% active; AID 743126, 2013;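 active = inhibition above mean plus 3 SD of compounds lying within the high and low control bounds, cut at about 19% in these data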
KLK7 zymogen act – proKLK7 zymogen activators, primary screen, biochemical, fluorescence intensity; Kallikrein-7 (Homo sapiens), P49862; purified proKLK7, EDANS-DABCYL substrate fluorescence; 100% is mature enzyme control, 0% vehicle; activation, % at 7 µM; 370,000 tested, 0.9% active;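 active = activation above the mean of all tested compounds plus 3 SD, computed per campaign excluding outliers beyond control limits, cut at about 13% in these data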
CendR NRP1 mod – modulators of CendR peptide binding to NRP-1, primary screen, biochemical, fluorescence polarization, uHTS. Neuropilin-1 (Homo sapiens), O14786. FAM-RPARPAR peptide binding to NRP-1. inhibition, % at 25 µM. 360,000 tested, 0.85% active. AID 602438, 2012;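 active = inhibition or corrected inhibition above about 18%, plus a signal ratio from 0.5 to 1.5, limit read from the data, passing the limit was not always enough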
ADAM10 inh – human ADAM10 inhibitors, primary screen, biochemical, QFRET, HTS; 370,000 tested, 0.62% active; Disintegrin and metalloproteinase domain-containing protein 10 (Homo sapiens), O14672; inhibition, % at 7 µM; recombinant ADAM10, EDANS/DABCYL FRET peptide cleavage, 3 h;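 active = inhibition above a per-campaign cutoff equal to the mean of compounds falling between control-based bounds plus 3 SD, cut at about 20% in these data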
Each line names hits and unclear results; the compound was inactive in the other large screens.

Cn1cccc1C1Nc2ccccc2NC2=C1C(=O)CC(C)(C)C2 (stereo unspecified)	CendR NRP1 mod 22.2
CCc1nnc(SCC(=O)Nc2ccc3c(c2)OCO3)n1CC	CendR NRP1 mod 28
Cc1cc(C)nc(SCC(=O)Nc2ccc(S(=O)(=O)Nc3nccs3)cc2)n1	none
O=C1COc2ccc(C(=O)COC(=O)COc3ccccc3[N+](=O)[O-])cc2N1	CendR NRP1 mod 25
COc1cccc(C2CC(c3ccccc3Cl)n3ncnc3N2)c1 (stereo unspecified)	CendR NRP1 mod 30.1
Cc1ccc(C(=O)NCC(=O)OCC(=O)c2ccc3c(c2)NC(=O)CO3)cc1	CendR NRP1 mod 31
Cn1c(=O)cc2c3c(c(N4CCCCC4)ccc31)C(=O)c1ccccc1-2	CendR NRP1 mod 57.9
O=[N+]([O-])c1cc(S(=O)(=O)NCc2ccco2)ccc1NN=Cc1ccccn1	none (no result: CendR NRP1 mod)
O=C(NCCO)[C@H](Cc1ccccc1)NC1(C(=O)NCCN2CCOCC2)CCCCC1	none (no result: KLK7 zymogen act, CendR NRP1 mod)
CC(C)(C)OC(=O)NCc1ccc(CNC(=O)c2nc[nH]c2C(=O)N2CCc3ccccc3C2)cc1	CendR NRP1 mod 35
O=C(Nc1ccc(O)c(-c2nc3ccccc3s2)c1)c1cccs1	none
COc1ccc(C(=O)COC(=O)C(CCSC)NS(=O)(=O)c2ccc(Cl)cc2)cc1 (stereo unspecified)	CendR NRP1 mod 26
O=C(c1ccccc1)C1CCN(c2ncnc3sccc23)CC1	none (no result: KLK7 zymogen act, CendR NRP1 mod)
O=S1(=O)C=CCN1Cc1cn(Cc2cccc(C(F)(F)F)c2)nn1	none (no result: CendR NRP1 mod)
O=C(NCc1ccccc1)c1ccccc1C(=O)c1ncc[nH]1	CendR NRP1 mod 27
C=C1CN(Cc2ccccc2)S(=O)(=O)c2ccccc21	CendR NRP1 mod 24
COCCN1C[C@@H](CO)O[C@@H](n2cnc3c(N(C)C(C)C)ncnc32)C1	CendR NRP1 mod 24
CCCCNC(=O)COn1nnc2ccc(S(=O)(=O)N3CCOCC3)cc21	none
CCOC(=O)N1CCN(C(=O)C2CCN(S(=O)(=O)c3ccc(Cl)cc3)CC2)CC1	none
FC(F)(F)c1ccnc(NCc2ccc(Cl)cc2)n1	none
CN1C(=O)C[C@@](C#N)(C(=O)N2CCOCC2)[C@H]1c1ccccc1	none (no result: CendR NRP1 mod)
COc1ccc(CC(=O)OCC(=O)c2ccc(OC)c(OC)c2)cc1	CendR NRP1 mod 17
S=C1NC[C@H](Cc2ccccc2)N1CC1CCN(CCCC2CCCCC2)CC1	none (no result: CendR NRP1 mod)
CCn1nnnc1SCC(=O)c1cccc(OC)c1	none
Cc1ccc(S(=O)(=O)N2CCC(=O)N(CCOCc3ccc(C(F)(F)F)cc3)CC2)cc1	ADAM17 inh 10.5
O=C(Cc1ccccc1)NC(NCCc1ccccc1)C(Cl)(Cl)Cl (stereo unspecified)	CendR NRP1 mod 22
CCCCC[C@@H](C)N1C[C@H](COCc2ccccc2)Oc2cc(N3CCC[C@H]3CO)ccc2S1(=O)=O	none
CC(=O)C1CCC2C3CCC4=CC(=O)CCC4(C)C3C(O)CC12C (stereo unspecified)	none
CCc1noc(C)c1C(=O)OC(C)C(=O)Nc1ccc(Cl)cn1 (stereo unspecified)	none
COC(C/C=C\[C@H](O)COCc1ccccc1)OC	CendR NRP1 mod 25
Cc1cc[n+](-c2[nH]c(=O)sc2/C=N/NC([S-])=Nc2ccccc2)cc1	CendR NRP1 mod 55
